Structures are written as SMILES. Out of some 67,000 compounds screened, about 300 (0.45%) showed an effect of 50% or more. The sample holds strong results, similar compounds and a random draw of the others, so the mix is not that of the screen.

Chain of Polyketide synthase Pks13 (Mycobacterium tuberculosis (strain ATCC 25618 / H37Rv)) (I6X8D2 whole entry): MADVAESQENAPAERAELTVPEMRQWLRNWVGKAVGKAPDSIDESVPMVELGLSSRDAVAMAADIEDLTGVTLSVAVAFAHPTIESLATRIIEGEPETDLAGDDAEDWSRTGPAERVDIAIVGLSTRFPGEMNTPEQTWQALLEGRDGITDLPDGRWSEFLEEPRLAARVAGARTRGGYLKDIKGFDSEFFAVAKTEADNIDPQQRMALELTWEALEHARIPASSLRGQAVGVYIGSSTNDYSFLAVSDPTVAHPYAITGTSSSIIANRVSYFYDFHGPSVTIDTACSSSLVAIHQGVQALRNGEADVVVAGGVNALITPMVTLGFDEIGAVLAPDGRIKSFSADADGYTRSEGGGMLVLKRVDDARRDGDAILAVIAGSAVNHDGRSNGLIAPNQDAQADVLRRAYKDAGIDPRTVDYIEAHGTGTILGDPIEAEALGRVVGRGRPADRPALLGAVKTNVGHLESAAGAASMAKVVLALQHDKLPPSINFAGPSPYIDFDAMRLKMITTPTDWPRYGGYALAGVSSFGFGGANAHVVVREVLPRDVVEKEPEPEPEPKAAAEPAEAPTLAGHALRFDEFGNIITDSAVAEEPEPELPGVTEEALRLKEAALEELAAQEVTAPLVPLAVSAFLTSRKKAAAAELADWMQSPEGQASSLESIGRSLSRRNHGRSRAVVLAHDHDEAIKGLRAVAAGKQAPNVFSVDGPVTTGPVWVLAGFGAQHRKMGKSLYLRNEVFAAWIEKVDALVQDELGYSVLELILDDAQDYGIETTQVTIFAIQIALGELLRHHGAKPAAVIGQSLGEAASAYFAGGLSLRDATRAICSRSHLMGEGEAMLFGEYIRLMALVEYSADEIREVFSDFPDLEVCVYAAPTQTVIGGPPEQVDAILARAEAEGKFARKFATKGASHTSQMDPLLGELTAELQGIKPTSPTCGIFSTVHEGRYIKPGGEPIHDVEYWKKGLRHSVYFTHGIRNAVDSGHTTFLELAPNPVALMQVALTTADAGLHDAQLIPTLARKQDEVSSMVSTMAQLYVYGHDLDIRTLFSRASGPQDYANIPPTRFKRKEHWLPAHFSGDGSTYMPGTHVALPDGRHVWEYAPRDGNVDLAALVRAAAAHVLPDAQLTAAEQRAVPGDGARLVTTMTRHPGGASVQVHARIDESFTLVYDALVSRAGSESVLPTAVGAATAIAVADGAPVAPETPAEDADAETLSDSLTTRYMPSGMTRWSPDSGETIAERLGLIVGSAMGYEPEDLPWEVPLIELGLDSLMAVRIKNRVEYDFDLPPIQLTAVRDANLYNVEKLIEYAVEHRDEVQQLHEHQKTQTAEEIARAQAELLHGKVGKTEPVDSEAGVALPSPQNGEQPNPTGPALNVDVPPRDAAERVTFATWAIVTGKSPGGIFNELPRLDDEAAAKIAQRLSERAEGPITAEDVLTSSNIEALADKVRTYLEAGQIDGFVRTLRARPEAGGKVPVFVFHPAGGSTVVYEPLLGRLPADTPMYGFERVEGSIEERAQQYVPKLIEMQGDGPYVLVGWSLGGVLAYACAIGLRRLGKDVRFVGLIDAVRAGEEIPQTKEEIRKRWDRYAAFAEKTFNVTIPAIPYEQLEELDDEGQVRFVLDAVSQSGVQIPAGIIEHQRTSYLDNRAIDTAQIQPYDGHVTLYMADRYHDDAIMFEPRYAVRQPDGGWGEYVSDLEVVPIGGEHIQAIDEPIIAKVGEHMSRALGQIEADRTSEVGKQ

The assay has as its target Polyketide synthase Pks13 (Mycobacterium tuberculosis (strain ATCC 25618 / H37Rv)) (UniProt I6X8D2). Description: Mycobacterium tuberculosis Polyketide synthase 13 Thioesterase (PKS13). The settings on record: 30 µM. More on the design: scale not given: in the data most compounds retested in dose-response had high values. Format: functional.
Turning to `COCc1nc(C(=O)N2CCCC2c2ccncc2)cs1` (stereo not given), the Percent Effect was -19.5%.

Turning to `O=C(O)CSc1nccc(-c2ccc3c(c2)OCO3)n1`, the Percent Effect worked out at 51.8%.

Turning to `CN(C)CC(=O)N1Cc2nc(C(=O)NCc3ccncc3)oc2C1`, the Percent Effect was -7.86%.

Regarding `Cc1ccc(N2CC[C@H]3O[C@@H](C(=O)N4CCCCO4)CC[C@H]32)nn1`, the Percent Effect came out at 14.6%.

In the case of `CCC(Cn1ccc2[nH]c(=O)c(C#N)cc2c1=O)OC` (stereo not given), the Percent Effect was -9.98%.

For `COCc1noc(-c2ccc(N(C)Cc3ncccc3C)nc2)n1`, the Percent Effect was 5.81%.

As for `CC(Nc1cnn(C)c(=O)c1Cl)c1ccc(F)cc1` (stereo not given), the Percent Effect is -8.28%.

Regarding `Cc1cnc(N2C[C@@H]3[C@@H](C2)OCC(=O)N3CCN(C)C)nc1`, the Percent Effect was 3.47%.

As for `N#Cc1cc(C#N)c(SCCC(=O)Nc2ccc(F)cc2)nc1N`, the Percent Effect is -20.2%.

With `O=C(N[C@H]1CN(Cc2cccs2)[C@@H]2CCCO[C@H]12)c1cccnc1`, the Percent Effect worked out at -28.5%.

For `COC(=O)c1sc2cccc(F)c2c1CNC(=O)C1CCOC1` (stereo not given), the Percent Effect was found to be 68.2%.

For the compound `O=C(c1cnn(-c2ccccc2)c1)N1CCN(c2cnccn2)CC1`, the Percent Effect was -16.8%.

As to `CC(C)NC(=O)c1cc2c(nc1N(C)C)CCN(S(=O)(=O)C1CC1)CC2`, the Percent Effect worked out at 33.7%.

Consider `Cc1cc(C)c2cc(CNCc3cccnc3)c3nn(C)c(=O)n3c2c1`, for which the Percent Effect worked out at 112%.

On to `COc1ccc2nc(C3CC3)cc(C(=O)NCc3ncnn3C)c2c1`, for which the Percent Effect worked out at -6.17%.

`CCN(CC)C(=O)c1ccc(CNc2cncc(-n3cccn3)n2)cc1`: the Percent Effect is -7.79%.

As for `CCN(CC)C(=O)c1cc(C2CCCN2C)ccn1` (stereo not given), the Percent Effect came out at 88.5%.

As to `CC(C)[C@H](NC(=O)c1cccc(CCC(C)(C)O)c1)C(N)=O`, the Percent Effect is 5.12%.

Turning to `CC(C)c1nc2n(n1)CC(NCc1ncc(-c3ccccc3)o1)CC2` (stereo not given), the Percent Effect was -14.9%.

As for `CCN1CCC(N[C@@H]2CC[C@@H]2NC(=O)Cc2csc(C)n2)CC1`, the Percent Effect was found to be 64.6%.

For `CCOC(=O)[C@]12CCCN(Cc3nccs3)C[C@H]1CN(CC(C)C)C2`, the Percent Effect is -5.86%.

In the case of `COc1ccccc1C(=O)Nc1ccc([C@@H](O)[C@H]2COCC(=O)N2)cc1`, the Percent Effect is 3.39%.

Regarding `CCc1cc(C(=O)N2CCC(c3cc4ncccc4cn3)CC2)on1`, the Percent Effect is 16.1%.

Consider `Cc1noc(C)c1CN1C(=O)[C@H]2CC[C@@H]1CN(Cc1cccnc1N)C2`, for which the Percent Effect is -20%.

For `COCCNC(=O)[C@@]12CCO[C@@H]1CCN(Cc1cc(C)on1)C2`, the Percent Effect worked out at -12.3%.

For the compound `Fc1cnc(N2CCO[C@H]3CN(CC4CCCC4)C[C@H]32)nc1`, the Percent Effect is -14.5%.

Regarding `c1cncc(COC[C@H]2CC[C@H]3[C@H](CCN3Cc3cccs3)O2)c1`, the Percent Effect was -37.9%.

Turning to `CC(C)Nc1nc2c(cc1C(=O)NCC1CC1)CCN(CC1CC1)CC2`, the Percent Effect worked out at 69.4%.

For the compound `CCN1CCN(C(=O)c2cnc3c(cnn3C3CCCC3)c2)CC1`, the Percent Effect is 2.83%.

With `c1ccc(O[C@@H]2CN(Cc3nccs3)[C@@H]3CCCO[C@@H]32)nc1`, the Percent Effect was -21.3%.

Turning to `CN1CCCC1c1cccc(Cc2ccccc2F)n1` (stereo not given), the Percent Effect was -56.2%.

`O=C1CO[C@H]2CN(C3CCOCC3)C[C@H]2N1Cc1ccc(F)cc1`: the Percent Effect was 18.6%.

As for `COc1ncc(-c2cc(-c3ccn(C)c3)nc(N)c2C#N)cn1`, the Percent Effect was determined as 9.8%.

As for `Cc1cc(CN2CC[C@H]3C(=O)N(c4ccsc4)CCO[C@H]3C2)no1`, the Percent Effect is -5.2%.

For `CNC(=O)c1cc2c(nc1NCC1CC1)CCN(c1ccncn1)CC2`, the Percent Effect is -246%.

Turning to `CCOC(=O)[C@@H]1[C@@H](c2ccccc2)CN2CCN(C(=O)N(C)C)C[C@H]12`, the Percent Effect was -2.04%.

Regarding `O=C(c1cc(-c2ccco2)nc2c(Cl)cccc12)N1CCS(=O)(=O)CC1`, the Percent Effect is -5.09%.

In the case of `O=C(c1cccnc1)N1CCN2C(=O)N(Cc3ccc(F)cc3)C[C@H]2C1`, the Percent Effect is 2.86%.

As to `CCC(CC)C(=O)n1ccn(S(=O)(=O)c2ccc(C)cc2)c1=O`, the Percent Effect is 69.1%.

`CSCC[C@@H]1CN2CCC[C@H]2CN1Cc1coc2ccc(Cl)cc2c1=O`: the Percent Effect is -2.59%.

With `CCN1C(=O)CC[C@@H]2[C@H]1CCN2S(=O)(=O)c1cccs1`, the Percent Effect is -25.3%.

In the case of `Cn1cc(CN2C[C@@H](NC(=O)c3cscn3)[C@H]3OCCC[C@H]32)cn1`, the Percent Effect came out at -41.4%.

For `Cc1noc(C)c1CN1C[C@@H]2CCCO[C@@H]2[C@H](NS(C)(=O)=O)C1`, the Percent Effect was -27.6%.

Turning to `Cc1cc2c(N)nc(=O)n(CC(=O)Nc3cccc(Cl)c3)c2s1`, the Percent Effect was 11.9%.

With `Cc1ncsc1CN1C[C@H](C(=O)NCC2CC2)[C@@H]2CCO[C@@H]2C1`, the Percent Effect came to -19.8%.

For the compound `O=C(C1CCOCC1)N1C[C@@H]2[C@@H](C1)OCC(=O)N2Cc1ccncc1`, the Percent Effect was -12.1%.

With `O=C1[C@H]2CC[C@H](CN(c3ncnc4ccsc34)C2)N1CC1CC1`, the Percent Effect was found to be 90.8%.

With `O=C(c1cc2cc(F)ccc2[nH]1)N1CCC(Nc2ccc(F)cc2)CC1`, the Percent Effect was found to be 70.6%.

Take `CN1C[C@@H]2CN(C(=O)NCc3ccccc3)CCC[C@]2(C(=O)O)C1`: the Percent Effect was -22.8%.

Consider `Cc1nccn1CC1CCCN1CCCc1nc(-c2cccs2)no1` (stereo not given), for which the Percent Effect was -4.96%.

With `CC(C)c1nc(CN(C)C2CCN(CCNS(C)(=O)=O)C2)no1` (stereo not given), the Percent Effect was determined as 93.5%.

`CCS(=O)(=O)N1CCC(CSc2ccccc2)C1` (stereo not given): the Percent Effect was 9.93%.

On to `CC(=O)N1C[C@H](NC(=O)c2cscn2)[C@@H]2OCCC[C@@H]21`, for which the Percent Effect was -14.1%.

With `O=C(COC[C@H]1CC[C@H]2[C@H](CCN2c2ncccn2)O1)N1CCCC1`, the Percent Effect is -9.39%.

With `Cc1nnsc1C(=O)N1CC[C@H](c2ccccc2)[C@@H]2[C@H]1CCCCN2C`, the Percent Effect was found to be 56.9%.

Consider `O=C([C@H]1COC[C@H]2CN(C3CCOCC3)C[C@H]21)N1CCCCO1`, for which the Percent Effect is -4.79%.

With `Cc1cccc(OC2CCN(c3ccc(C#N)cn3)CC2)n1`, the Percent Effect was 22.3%.

With `CCCOc1ccc(Cl)cc1CNc1ncnc2oc(C)nc12`, the Percent Effect was 78.9%.

As to `CNS(=O)(=O)c1csc(C(=O)N(C)Cc2ccccc2C)c1`, the Percent Effect is 51.6%.

For the compound `CC1CN(C(=O)c2cc(=O)[nH]c3ccc(F)cc23)CCO1` (stereo not given), the Percent Effect came out at 6.5%.

For the compound `CCc1nc(N2CCCC(CO)(CCOC)C2)ncc1C` (stereo not given), the Percent Effect is -19.2%.

`O=C(NC1CC1)[C@@H]1C[C@@H]2CCN(Cc3ccoc3)C[C@@H]2O1`: the Percent Effect was -9.29%.

Regarding `CC(C)CN1CC[C@@H]2[C@@H]1CCN2C(=O)N(C)C`, the Percent Effect was -18.3%.

With `CCN1C[C@H]2CCN(C(=O)NC3CCCC3)CC[C@H]2S1(=O)=O`, the Percent Effect is -17.8%.

Take `CC(C)(C)C(=O)N1CCCN(c2ncnc3nc(N)ccc23)CC1`: the Percent Effect was found to be 18.3%.

As to `O=C(c1cnccn1)N1CCN2C[C@H](Oc3cccc(F)c3)C[C@H]2C1`, the Percent Effect was determined as -42.7%.

For `CC(C)(C)c1ncc(CNc2ccccc2SCCC(N)=O)s1`, the Percent Effect is 4.25%.

Take `Cc1ccc(OCc2occc2C(=O)N2C[C@@H]3[C@@H](CN(C)C)[C@@H]3C2)cc1`: the Percent Effect was -36.4%.

Regarding `O=C(c1cccc(F)c1)N1CC[C@H]2[C@H]1CCN2CC1CCOCC1`, the Percent Effect amounted to -17.7%.

In the case of `CNC(=O)c1cc2c(nc1NC(C)C)CCN(C(=O)NC(C)C)CC2`, the Percent Effect was 29.7%.
